In PubChem BioAssay (NCI):
The panel holds about 83,000 compounds, 20% with a hit somewhere; the sample as a whole holds those more often.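 Percent growth is the endpoint: 0 to 100 indicates growth inhibition (40 means 60% inhibition), 0 means no net growth, and negative values indicate cell death.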 Calls of active or inactive are those of the source. The calls were made as follows: active = growth percent below 10; inactive = the rest.

Legend:
Assay in all cases: NCI-60 one-dose screen, 48 h (100 = growth as untreated, 0 = no growth, -100 = all killed)
Details in all cases: 10 µM unless noted
[1] = test system: NCI-H23 lung
[2] = test system: NCI-H226 lung
[3] = test system: HOP-62 NSCLC
[4] = test system: NCI-H460 lung
[5] = test system: HOP-92 NSCLC
[6] = test system: NCI-H522 lung
[7] = test system: A549/ATCC NSCLC
[8] = test system: 786-0 renal
[9] = test system: COLO 205 colon
[10] = test system: NCI-H322M lung

Measured: growth

Nn1c(SCC(=O)Nc2ccc(Cl)cc2)nnc1-c1cc(F)c(Cl)cc1Cl
inactive: [1] 93% | [2] 93.5% | [3] 55.8% | [4] 90% | [5] 76.6% | [6] 66.1% | [7] 87.2% | [8] 93.4% | [9] 96.6%

O=C(O)c1ccc(-n2cc(/C=N/Nc3ccc(Cl)cc3Cl)c(-c3ccccc3)n2)cc1
inactive: [1] 84.5% | [2] 88.6% | [3] 92.2% | [4] 102% | [5] 106% | [6] 78% | [7] 97.1% | [8] 97.5% | [9] 96.7%

CCN(CC)CC#CCOC(=O)[C@]1(C)CCC[C@]2(C)[C@H]3C[C@H]4C(C(C)C)=C[C@]3(CC[C@H]21)[C@@H]1C(=O)CCC(=O)[C@@H]14
inactive: [1] 57.3% | [2] 76.2% | [3] 79.2% | [4] 59.2% | [5] 57% | [6] 29.5% | [7] 48.1% | [8] 54.1% | [9] 36.2%

CCOCc1cc(C(C)(C)C)ccc1O
inactive: [1] 103% | [2] 97.4% | [3] 95.2% | [4] 103% | [5] 92.3% | [6] 77.9% | [7] 90.4% | [8] 97.6% | [9] 114%

C#C[C@@]1(O)[C@@H](CO)O[C@@H](n2cnc3c(-c4ccccc4)ncnc32)[C@@H]1O
inactive: [1] 101% | [2] 104% | [3] 110% | [4] 112% | [5] 105% | [6] 94.8% | [7] 94.1% | [8] 98.8% | [9] 109%

CCCCc1n(Cc2ccc3ccccc3c2)c2ccccc2[n+]1Cc1ccc2ccccc2c1
active: [1] -83.9% | [2] -72.7% | [3] -76.8% | [4] -81.1% | [5] -70.7% | [6] -77.2% | [7] -72.3% | [8] -80.1% | [9] -66.9%

O=Cc1[nH]c(Sc2ccccc2)c2ccccc12
inactive: [1] 67.2% | [2] 66.9% | [3] 85.6% | [4] 90.5% | [5] 45.7% | [6] 107% | [7] 96.1% | [8] 81.1% | [9] 64.8%

O=C(CCCCCCCCC(=O)Nc1cccc(C2=NCCN2)c1)Nc1cccc(C2=NCCN2)c1
inactive: [1] 75.8% | [2] 101% | [10] 105% | [3] 102% | [4] 93.6% | [5] 90.5% | [6] 70.3% | [7] 96.6% | [8] 100% | [9] 92.2%

COc1cc(/C=C/C(=O)/C=C/c2cc3ccc(Cl)cc3[nH]c2=O)ccc1O
inactive: [1] 61.2% | [2] 80.1% | [3] 114% | [4] 53.3% | [5] 77.4% | [6] 66.4% | [7] 79.8% | [8] 30.8% | [9] 105%

Fc1ccc(N/N=C/c2ccc(-n3cccn3)cc2)cc1
inactive: [1] 90.7% | [2] 92.3% | [3] 82.1% | [4] 106% | [5] 105% | [6] 77.2% | [7] 93.7% | [8] 104% | [9] 98.1%

COC(=O)/C=C/c1cc(OC)c2c(c1)[C@@H](C(=O)OC)[C@H](c1ccc(OC)c(OC)c1)O2
inactive: [1] 38.9% | [2] 79.4% | [3] 24.9% | [4] 59.7% | [5] 66.8% | [6] 22.1% | [7] 67.2% | [8] 37.9% | [9] 23.9%

C=C(C)[C@@H]1CC[C@]2(C(=O)N3CCN(C)CC3)CC[C@]3(C)[C@H](CC[C@@H]4[C@@]5(C)C/C(=C/c6ccco6)C(=O)C(C)(C)[C@@H]5CC[C@]43C)[C@@H]12
inactive: [1] 79.9% | [2] 86.4% | [3] 73.6% | [4] 64.9% | [5] 55.7% | [6] 74% | [7] 60.6% | [8] 71.2% | [9] 74.6%
